# Source: PubChem
# An excerpt weighted towards active compounds, which were near 12% of everything screened.
# BAZ2B block = BAZ2B (human) inhibition | Q9UIF8 | AlphaScreen BAZ2B-H3K14Ac peptide displacement | Potency, µM (top dose mostly 114 µM), for the others: at the highest dose activity change, negative = inhibition, most hits filed as inhibitors | 360,000 tested, 4.4% active; note: potency is the fitted concentration of half-maximal effect; % is set by controls: 0 for no effect and ±100 for the full control effect; nearly all actives have a fitted effect of over 60% in size
#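 Inhibition is scored as reduced AlphaScreen emission. The BAZ2B/b-H3(5-23)K14Ac complex (50 nM each) in PBS pH 7.4, 0.01% Tween-20 meets compound (up to 110 uM) for 30 min at RT before bead addition.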
# HP1b chromo inh = inhibitors of HP1-beta chromodomain binding to methylated histone tails. P83916. 390,000 tested, 0.56% active. Potency, µM (highest dose often 114 µM), inactives show at the top dose activity change, negative = inhibition, actives largely listed as inhibitors. AID 540317. AlphaScreen HP1-beta / biotin-H3K9me3 peptide binding; note: potency is the fitted concentration of half-maximal effect; nearly all actives have a fitted effect of over 70% in size
#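 HP1-beta protein (50 nM final) preincubated 30 min at room temperature with biotinylated H3(1-18)K9me3 peptide (50 nM) in PBS pH 7.4, 0.01% Tween-20, then compound added for 30 min. AlphaScreen streptavidin donor/nickel chelate acceptor beads (10 ug/mL final), 30 min dark, luminescence read.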
# PI5P4Ka inh = PI5P4K alpha (human) kinase inhibition; P48426; PI5P4Kalpha enzyme, ADP-Glo luminescence, 60 min; stronger effect = lower value; max response, %; 330,000 tested, 1.2% active; AID 652105; active = max response of -50% or lower; inconclusive = between -30% and -50%; inactive = -30% or higher; note: value at the top dose of about 77 µM; % is set by controls: 0 for no effect and ±100 for the full control effect
#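 Luminescence from ADP-Glo served as readout of PI5P4Kalpha activity in a qHTS format. Reaction: enzyme, substrate, compound, ATP at 5 microM final, 60 min at RT.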
# PLK1 PBD block = inhibitors of human PLK1 polo-box domain binding; P53350; Plk1 PBD binding of FITC phosphopeptide, fluorescence polarization; Potency, µM, without a hit: max response, negative = inhibition, hits mostly inhibitors; 360,000 tested, 2.8% active; AID 720504; note: potency is the fitted concentration of half-maximal effect; series mostly up to about 57 µM; % is set by controls: 0 for no effect and ±100 for the full control effect; nearly all actives have a fitted effect of over 65% in size
# JMJD2A Tudor inh = inhibitors of human JMJD2A Tudor domain; O75164; AlphaScreen JMJD2A-Tudor / H3K4me3 peptide binding; Potency, µM (series often up to 114 µM), for inactives: at the top dose activity change, negative = inhibition, actives largely listed as inhibitors; 390,000 tested, 4.4% active; AID 504339; note: potency is the fitted concentration of half-maximal effect; % is set by controls: 0 for no effect and ±100 for the full control effect; nearly all actives have a fitted effect of over 50% in size
# G9a block = G9a (human) methyltransferase inhibition; 350,000 tested, 8.8% active; Potency, µM (highest dose often 102 µM), without a hit: top-dose activity, negative = inhibition, most hits filed as inhibitors; Q96KQ7; G9a H3K9 monomethylation, AlphaScreen, 2 h; note: potency is the fitted concentration of half-maximal effect; % is set by controls: 0 for no effect and ±100 for the full control effect; nearly all actives have a fitted effect of over 75% in size
#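 G9a (20 nM) preincubated 15 min RT with compounds, then 500 nM biotinylated H3K9 peptide and 20 uM SAM added; 2 h RT reaction. Monomethyl-H3K9 product detected by AlphaScreen with anti-H3K9me1 antibody, streptavidin donor and anti-rabbit IgG acceptor beads.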
# * hit, by the source's call; ? = inconclusive; . = not tested or not shown; [ ] = dose if it differs, or a comment. Unless noted, calls come from the whole dose curve; as a rule, active = well fitted curve in the direction sought with a large enough effect; inconclusive = small, poorly fitted or top-dose-only effect, or another doubt; inactive = no such curve, though single readings can be large; an effect the other way counts as inactive or inconclusive.
SMILES,BAZ2B block,HP1b chromo inh,PI5P4Ka inh,PLK1 PBD block,JMJD2A Tudor inh,G9a block
O=c1ccc2cc(S(=O)(=O)NCc3ccc(Cl)cc3)ccc2[nH]1,?,8%,.,.,?,-42%[59 µM]
CC(=O)Nc1ccc(NC(=O)CS(=O)(=O)c2cn(CC(=O)N3CCCC3)c3ccccc23)cc1,-30%,30%,-11,-3%,-10%,40µM*
Cc1cc(C)c(C#N)c(N)n1,2%,11%,-1,-20%,0%,10%
O=C1C2=C(C(=O)c3ccccc31)C1O[C@](CCCCN3C(=O)c4ccccc4C3=O)(Cc3ccccc31)O2,?,.,.,.,.,-137%[2.33 µM]
c1ccc(SCCc2ccncc2)cc1,1%[57.1 µM],55%,7,21µM*,-10%,-20%[12.7 µM]
CNC1CCC(c2ccc(Cl)c(Cl)c2)c2ccccc21 (stereo not given),.,.,.,.,.,-41%[2.33 µM]
Cc1cc(NCCCCCCCNc2cc(C)nc3cc([N+](=O)[O-])ccc23)c2ccc([N+](=O)[O-])cc2n1,.,71µM*,-61*,1%,56µM*,.
N#Cc1c(-c2ccc(Cl)cc2)no[n+]1[O-],.,.,.,.,-26%,.
Cc1cc(-c2n[nH]c(=S)n2/N=C/c2ccc(Br)s2)n[nH]1,-37%,-25%,-18,-27%,13µM*,?
COC(=O)[C@@]1(Cc2ccc(OC)cc2)[C@H]2c3cc(C(=O)N(C)C)n(CCc4ccc(OC)c(Br)c4)c3C[C@H]2CN1C(=O)c1ccccc1,?,.,.,.,.,40µM*
C#CCOCCOCCOCCNc1nc(N2CCN(C(=O)[C@H](CCCCN)n3cc(CCCC)nn3)CC2)nc(N2CCN(C(=O)[C@H](CCCCN)n3cc(CCCC)nn3)CC2)n1,?,-7%,20,-6%,?,40µM*
COc1cc2ccccc2cc1C(=O)N(CCN(C)C)c1nc2c(C)cccc2s1,?,11%,2,-25%,?,13µM*
COc1ccc(-n2c(SCC(=O)Nc3nccs3)nnc2-c2ccccc2)cc1,-1%,6%,-15,27µM*,?,2%
CCOC(=O)/C(=N\Nc1ccc(Br)cc1)N1CC(C)OC(C)C1 (stereo not given),-31%,7%,1,-1%,?,3.2µM*
CC(=O)N=c1sccn1CC(O)c1ccc(Br)cc1 (stereo not given),-7%,24%,-9,-16%,-13%,-2%
COc1ccc2c(c1)c(=O)oc1cc(OCC(=O)N3CCC(C)CC3)ccc12,?,-45%,.,-29%,50µM*,8.9µM*
OC(c1ccc(Cl)c(F)c1)c1ncc(-c2ccc(Cl)cc2)[nH]1 (stereo not given),.,.,15,3%,.,.
OC(Cc1ccccc1Br)c1ncc(-c2ccc(Cl)cc2)[nH]1 (stereo not given),.,.,7,4%,.,.
COc1cc(OC)c(NS(=O)(=O)c2ccc3c(c2)NC(=O)CO3)cc1Cl,-15%,6%,-15,6.7µM*,16µM*,27%
CCC(Oc1ccc2c(c1)C(=O)CC(C)(C)O2)C(=O)NCCN1CCCCCC1 (stereo not given),?,?,1,-21%,45µM*,13µM*
CC[C@H](C)[C@@H]1NC(=O)c2cc([N+](=O)[O-])cc(F)c2NCCCC[C@@H](C(N)=O)NC(=O)[C@H](CC(N)=O)NC1=O,-2%,36%,1,-4%,-20%,?
O=C(CN1C(=O)C2CC=CCC2C1=O)Nc1ccc(Br)cc1 (stereo not given),0%,20%,3,-5%,-13%,0%
Cc1ccc(Nc2nc(C)cs2)cc1,-23%,?,2,?,?,35µM*
Cc1ccc(-n2c(-c3ccncc3)n[nH]c2=S)cc1C,-1%,14%,0,-5%,5µM*,5µM*
Cc1ccc(-n2c(SCC(=O)N3CCOCC3)nnc2-c2ccncc2)cc1C,-4%,26%,-3,-12%,-4%,18%[12.7 µM]
SMILES,BAZ2B block,HP1b chromo inh,PI5P4Ka inh,PLK1 PBD block,JMJD2A Tudor inh,G9a block
C[C@H](NC(=O)c1ccco1)C(=O)NNC(=O)c1ccc(F)cc1,.,38%,2,-6%,5%,.
O=C(NCc1nnnn1-c1ccc(F)cc1)c1ccc(S(=O)(=O)N2CCOCC2)cc1,.,.,0,1%,.,.
C/C=C/c1ccc(OCC(=O)N(CCOC)c2c(N)n(CCCC)c(=O)[nH]c2=O)c(OC)c1,-2%,23%,-1,6%,-10%,?
O=S(=O)(c1ccc(F)cc1)c1nc(-c2ccc(F)cc2)oc1NCCN1CCOCC1,-8%,13%,9,-6%,-22%[57.1 µM],50µM*
CN(CC(=O)Nc1cccc(F)c1)C(=O)c1ccc(-c2cccc(C(F)(F)F)c2)o1,-8%,11%,19,-11%,-29%,18µM*
Cc1cccc(C(=O)Nc2nnc(S(=O)(=O)N(C)Cc3ccc(Cl)cc3)s2)c1,-14%,38%,.,.,-10%,-5%[59 µM]
Cc1ccc(C)c(NC(=O)CN(C)C(=O)c2cccc(N3C(=O)CCC3=O)c2)c1,-4%,3%,1,-5%,-6%,40µM*
Cn1c(=O)c(CCc2ccccc2)nc2cnc(Oc3ccccc3)nc21,.,.,.,.,.,12%[12.7 µM]
CC(C)Oc1ccc(CNC(=O)CCCN2C(=O)c3cccnc3Oc3ccc(Cl)cc32)cc1,2%,29%,.,.,-13%,-7%[59 µM]
O=C(NC(=S)Nc1cccc2c(O)cccc12)c1ccco1,?,?,?,24µM*,?,.
CCCCCCCCCCCCCCCCOCC(COP(=O)([O-])OCC[N+](C)(C)C)OC (stereo not given),.,.,.,.,.,26%[59 µM]
CCCn1c(N)c(C(=O)CSc2nc(C)nc3sc(C)c(C)c23)c(=O)[nH]c1=O,-11%,30%,-18,?,-16%,22µM*
CCN1CCCC1CNC(=O)c1ccc2c(c1)NC(=O)/C(=C\c1ccc(OC)c(OC)c1)S2 (stereo not given),25µM*,-17%[57 µM],-1,-14%,28µM*,-9%[0.0925 µM]
CC1C/C(=C/c2cccs2)C(=O)/C(=C/c2cccs2)C1 (stereo not given),?,?,4,-4%,?,35µM*
O=C(CSc1ncnc2ccccc12)NCc1ccco1,-37%,9%,-9,-24%,?,0%[59 µM]
O=C(NCCc1ccccc1)C(=O)NCC1OCCN1S(=O)(=O)c1cc(F)ccc1F (stereo not given),37%,25%,-14,-9%,-7%,.
Cc1cc2c(cc1C)N(C(=O)CCl)CC(=O)N2,.,.,-8,-22%,.,.
COc1ccc(C(=O)/C=C/c2ccc(OC)cc2OC)c(O)c1,?,-19%,4,-11%,18µM*,?
COc1ccc(-c2nc3cnc(N4CCNCC4)nc3n(Cc3cccs3)c2=O)cc1,.,.,.,.,.,-7%[0.501 µM]
Nc1nc(=S)c2[nH]c(=S)[nH]c2[nH]1,.,-16%[57 µM],?,?,3.2µM*,.
COc1ccc(N=Nc2c(N)nn(C)c2N)cc1,.,79µM*,-3,0%,?,.
